High-throughput results from PubChem.
An excerpt weighted towards active compounds, which were near 11% of everything screened.
G9a block – blocks human histone lysine methyltransferase G9a; Q96KQ7; G9a H3K9 monomethylation, AlphaScreen, 2 h; Potency, µM (series often up to 102 µM), without a hit: at the top dose activity, negative = inhibition, actives largely listed as inhibitors; 350,000 compounds, 8.8% hits; AID 504332; also: % is scaled to controls: 0 for no effect and ±100 for the full control effect; nearly all actives have a fitted effect of over 75% in size
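Chemiluminescent proximity detection of H3K9 monomethylation, read after 10 min bead incubation in the dark. Reaction: 20 nM G9a, 500 nM biotin-H3K9 peptide, 20 uM SAM cofactor, 2 h, room temperature, following 15 min enzyme-compound preincubation.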
L3MBTL1 block – L3MBTL1 (human) inhibition | AlphaScreen L3MBTL1–H3K9me1 peptide binding | Potency, µM (series often up to 57.1 µM), for the others: at the top dose activity, negative = inhibition, actives largely listed as inhibitors | 230,000 compounds, 0.66% hits; also: % is scaled to controls: 0 for no effect and ±100 for the full control effect; nearly all actives have a fitted effect of over 60% in size
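AlphaScreen assay: L3MBTL1 (50 nM final) was preincubated 30 min at room temperature with biotinylated H3(1-15)K9me1 peptide (75 nM final), then 30 min with library compounds; streptavidin donor and nickel chelate acceptor beads (10 ug/mL final) added, 30 min dark.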
HP1b chromo inh – inhibitors of HP1-beta chromodomain binding to methylated histone tails; AlphaScreen HP1-beta / biotin-H3K9me3 peptide binding; P83916; Potency, µM (doses to about 114 µM), for the others: top-dose activity change, negative = inhibition, usual class: inhibitors; 390,000 compounds, 0.56% hits; also: nearly all actives have a fitted effect of over 70% in size
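HP1-beta protein (50 nM final) preincubated 30 min at room temperature with biotinylated H3(1-18)K9me3 peptide (50 nM) in PBS pH 7.4, 0.01% Tween-20, then compound added for 30 min. AlphaScreen streptavidin donor/nickel chelate acceptor beads (10 ug/mL final), 30 min dark, luminescence read.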
JMJD2A Tudor inh – JMJD2A Tudor domain (human) inhibition | Potency, µM (top dose mostly 114 µM), inactives show at the top dose activity change, negative = inhibition, actives largely listed as inhibitors | AlphaScreen JMJD2A-Tudor / H3K4me3 peptide binding | O75164 | 390,000 compounds, 4.4% hits | AID 504339; also: % is scaled to controls: 0 for no effect and ±100 for the full control effect; nearly all actives have a fitted effect of over 50% in size
BAZ2B inh – blocks human BAZ2B | AlphaScreen BAZ2B-H3K14Ac peptide displacement | Potency, µM (highest dose often 114 µM), for inactives: at the top dose activity change, negative = inhibition, usual class: inhibitors | 360,000 compounds, 4.4% hits | AID 504333; also: % is scaled to controls: 0 for no effect and ±100 for the full control effect; nearly all actives have a fitted effect of over 60% in size
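Inhibition is scored as reduced AlphaScreen emission. The BAZ2B/b-H3(5-23)K14Ac complex (50 nM each) in PBS pH 7.4, 0.01% Tween-20 meets compound (up to 110 uM) for 30 min at RT before bead addition.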
Active calls of the source: *; ! = not confirmed by another sample; [ ] = dose if it differs, or a comment. Calls follow the shape of the dose curve; as a rule, active = well fitted inhibition curve with a large enough effect; inconclusive = small, poorly fitted or top-dose-only effect; inactive = no such curve, though single readings can be large or run the other way. Potency is read from the fitted curve at half-maximal effect.

For CC(C)[C@@H]1NC(=O)c2cc([N+](=O)[O-])cc(I)c2NCC[C@@H](C(N)=O)NC(=O)[C@H](CO)NC1=O the results were G9a block 13µM*, L3MBTL1 block -8% and BAZ2B inh inconclusive.
For OCCN1CCN(c2nc(NCc3ccco3)c3ccccc3n2)CC1 the results were G9a block -8%[59 µM], L3MBTL1 block -1%, HP1b chromo inh 5%, JMJD2A Tudor inh inconclusive and BAZ2B inh -9%.
Cc1nc(-c2cccc(C(F)(F)F)c2)sc1C(=O)O was read as G9a block 56µM*, L3MBTL1 block 3%, HP1b chromo inh 3%, JMJD2A Tudor inh -9% and BAZ2B inh inconclusive.
COc1ccc(OC)c(CNC(=O)CCc2cn(C)c3ccccc23)c1 was read as G9a block inconclusive, HP1b chromo inh 4%, JMJD2A Tudor inh inconclusive and BAZ2B inh -28%.
For S=c1[nH]c2cc(Cl)ccc2s1 the results were G9a block 1.8µM*, L3MBTL1 block -2%, HP1b chromo inh -9%, JMJD2A Tudor inh inconclusive and BAZ2B inh -1%[57.1 µM].
`O=C(CNC(=O)c1ccc(C(F)(F)F)cc1)OC(C(=O)Nc1cc(C(F)(F)F)ccc1Cl)c1ccccc1` (stereo unspecified) gave JMJD2A Tudor inh -19%.
For CCOC(=O)COc1cc(Br)c(C2NC(=O)NC(C)=C2C(C)=O)cc1OCC (stereo unspecified) the results were G9a block 3%[12.7 µM], HP1b chromo inh 43%, JMJD2A Tudor inh 1% and BAZ2B inh 13%.
Screening Cc1cccc(C)c1Nc1c(-c2cccs2)nc2ncccn12 returned G9a block -28%[59 µM], HP1b chromo inh -7%, JMJD2A Tudor inh -10% and BAZ2B inh inconclusive.
COc1ccc2nc(C)cc(SCC(=O)OC(C)C)c2c1 was read as G9a block 31%, L3MBTL1 block inconclusive, HP1b chromo inh 18%, JMJD2A Tudor inh -3% and BAZ2B inh -17%.
For CCOc1cccc(C(=O)Nc2ccc3ccccc3c2)c1 the results were G9a block -11%, L3MBTL1 block 18%, HP1b chromo inh 42%, JMJD2A Tudor inh 4% and BAZ2B inh 4%.
Screening CN1CCN(c2cc(-c3ccccc3Cl)ncn2)CC1 returned G9a block 1%[0.501 µM].
COc1ccc(NC(=O)CSc2nc(-c3cccc(C)c3)[nH]c2-c2ccccc2)cc1OC was read as G9a block inconclusive, HP1b chromo inh -14%, JMJD2A Tudor inh inconclusive and BAZ2B inh 22µM*.
`CCOc1ccc(CNC(=O)Cn2nc(C)c3c(C)n(-c4ccc(C)cc4)nc3c2=O)cc1` gave G9a block 16%, HP1b chromo inh 16%, JMJD2A Tudor inh 40µM*! and BAZ2B inh -32%.
Screening CCC(CC)C(=O)Oc1c(Sc2ccccc2[N+](=O)[O-])c(C)nn1C(C)(C)C returned G9a block 32µM*, L3MBTL1 block -10%, HP1b chromo inh inconclusive, JMJD2A Tudor inh -35% and BAZ2B inh inconclusive.
O=C(CN1C(=O)NC2(CCCC2)C1=O)N1CCN(S(=O)(=O)c2cc(Cl)ccc2Cl)CC1 was read as G9a block 16%[12.7 µM], L3MBTL1 block -2%, HP1b chromo inh 3%, JMJD2A Tudor inh -12% and BAZ2B inh 1%.
For COc1cc(C(=O)NC(=S)Nc2ccc3[nH]c(=O)[nH]c3c2)cc(OC)c1OC the results were G9a block -5%, HP1b chromo inh 35%, JMJD2A Tudor inh -26% and BAZ2B inh -14%.
CC1(C)Cc2ccccc2C(/C(=N\Nc2cccc(Cl)c2)C(N)=O)=N1 was read as G9a block inconclusive, L3MBTL1 block inconclusive, HP1b chromo inh inconclusive, JMJD2A Tudor inh 35µM* and BAZ2B inh 25µM*.
`CCNc1nc(NC(C)C)nc(N(C#N)CCOc2ccccc2)n1` gave G9a block 13µM*, HP1b chromo inh 56%, JMJD2A Tudor inh -9% and BAZ2B inh 13%.
For O=C1/C(=C/c2cccs2)SC(=S)N1CC(=O)N1CCCCC1CCO (stereo unspecified) the results were G9a block 71µM*, HP1b chromo inh 39%, JMJD2A Tudor inh 0% and BAZ2B inh inconclusive.
O=S1(=O)CC2NC(=S)N(c3cccc(Br)c3)C2C1 (stereo unspecified) was read as G9a block 4%, HP1b chromo inh 33%, JMJD2A Tudor inh 4% and BAZ2B inh -11%.
Screening N#CCCN1CCN(S(=O)(=O)c2ccc(S(=O)(=O)N3CCCCCC3)cc2)CC1 returned G9a block -13%[59 µM], L3MBTL1 block 8%, HP1b chromo inh 39%, JMJD2A Tudor inh 0% and BAZ2B inh 8%.
Screening N#Cc1ccc(N=c2ssnc2Cl)cc1 returned G9a block inconclusive, L3MBTL1 block 6%, HP1b chromo inh 7.1µM*, JMJD2A Tudor inh 22µM* and BAZ2B inh 35µM*.
N#Cc1cc(NC(=O)c2ccc(F)cc2)c(=O)n2c1[nH]c1ccccc12 was read as G9a block 3.5µM*, L3MBTL1 block -6% and BAZ2B inh -12%.
`O=[N+]([O-])c1ccc(N/N=C/c2ccccc2)c(F)c1` gave G9a block 18%[59 µM], L3MBTL1 block 26%, HP1b chromo inh 38%, JMJD2A Tudor inh -5% and BAZ2B inh 9%.
`CC1=C(/C=N/Nc2ccc([N+](=O)[O-])cc2[N+](=O)[O-])C(C)(C)CCC1` gave G9a block 20µM*, L3MBTL1 block inconclusive, HP1b chromo inh 8.9µM*, JMJD2A Tudor inh 2.8µM* and BAZ2B inh 3.5µM*.
Screening Cc1ccc(-c2cc(-c3ccccc3)c(C#N)c(N)n2)o1 returned G9a block 2.8µM*, L3MBTL1 block 17%, HP1b chromo inh inconclusive, JMJD2A Tudor inh inconclusive and BAZ2B inh inconclusive.
COc1ccc(C2C(C(C)=O)=C(C)N=c3s/c(=C\c4ccc5c(c4)OCO5)c(=O)n32)c(OC)c1 (stereo unspecified) was read as HP1b chromo inh -7% and JMJD2A Tudor inh -26%[11.4 µM].
For CCOc1ccc(OCC)c(NS(=O)(=O)c2cccc3nsnc23)c1 the results were G9a block inconclusive, HP1b chromo inh inconclusive, JMJD2A Tudor inh inconclusive and BAZ2B inh 50µM*.
